Measurements taken from PubChem BioAssay (NCI).
About 83,000 compounds went through this panel and 20% of them were active in at least one assay; those are over-represented in the sample as a whole.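 The test compound was applied at a single concentration to cells in 96-well plates for 48 hours, and percent growth was recorded.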 A number with no mark means an inactive call. Active and inactive are the calls of the source. The calls were made as follows: active = growth percent below 10; inactive = the rest.

Legend:
Test in all cases: NCI-60 one-dose screen, 48 h (100 = growth as untreated, 0 = no growth, -100 = all killed)
Conditions in all cases: 10 µM unless noted
SN12C renal = test system: SN12C renal
UO-31 renal = test system: UO-31 renal
TK-10 renal = test system: TK-10 renal
ACHN renal = test system: ACHN renal
CAKI-1 renal = test system: CAKI-1 renal
A498 renal = test system: A498 renal
CCRF-CEM leukemia = test system: CCRF-CEM leukemia
MOLT-4 leukemia = test system: MOLT-4 leukemia
SR leukemia = test system: SR leukemia

Row | SMILES | growth (SN12C renal) | growth (UO-31 renal) | growth (TK-10 renal) | growth (ACHN renal) | growth (CAKI-1 renal) | growth (A498 renal) | growth (CCRF-CEM leukemia) | growth (MOLT-4 leukemia) | growth (SR leukemia)
1 | FC(F)(F)c1cccc(Nc2nc3ccccc3nc2Nc2cccc(C(F)(F)F)c2)c1 | 32.3% | -74.7% (active) | -50.1% (active) | -21.5% (active) | -1.66% (active) | 54% | -2.8% (active) | -11.2% (active) | -29.4% (active)
2 | Cc1[nH]c2ccccc2c(=O)c1CC=C(Cl)Cl | 48.2% | 20.4% | 43.4% | 26.8% | 45.8% | 96.9% | 21.5% | 19.3% | -8.18% (active)
3 | COC(=O)C1(C)COP(=O)(Nc2ccc(OC)cc2)OC1 (stereo not given) | 102% | 82.7% | 108% | 104% | 99.2% | 101% | 102% | 99.2% | 93.2%
4 | CC(=Nc1ccccc1)C1=C(O)C(Cc2ccc(F)cc2)NC1=O (stereo not given) | 49.1% | 44.3% | 41.9% | 50.9% | 33.6% | 19.3% | 10.7% | 14.5% | 6.59% (active)
5 | CCN1CCN(c2cc(C)c3cc(NC(=O)c4ccc(OC)c(OC)c4)ccc3n2)CC1 | 44.7% | 54% | 57.6% | 58.4% | 48.1% | -3.67% (active) | 7.94% (active) | 16.2% | 1.64% (active)
6 | CCOC(=O)C1=CN(C)C=C(C(=O)OCC)C1c1cc(Br)c(OCC)c(OC)c1 | 56.5% | 16.3% | 43% | 54.6% | 52.5% | 59.1% | 32.9% | 27.5% | -0.61% (active)
7 | COc1ccc(CSc2nnc(SCC(=O)Nc3ccc(Cl)cc3)s2)cc1 | 68.5% | 52.8% | 96.3% | 59.9% | 38% | 85.6% | 53.3% | 58% | 86.1%
8 | CC(=O)c1ccc(Cc2ccc(C(C)=O)s2)s1 | 98% | 88.2% | 94.9% | 100% | 96.4% | -68.7% (active) | 95.5% | 83.2% | 89.4%
9 | CN(C)CCNc1cc(-c2ccccc2)nc2ccccc12 | -88.5% (active) | -94.2% (active) | -68% (active) | -27.5% (active) | -36.1% (active) | 52.4% | -9.11% (active) | 0.855% (active) | -23.1% (active)
10 | O=C(Nc1nc2c(s1)CCc1c-2c(Br)n(Cc2ccccc2)c1Br)c1ccccc1 | 87.7% | 57.6% | 54.9% | 46.8% | 67.4% | 75% | 77% | 83.1% | 70.3%
11 | COc1ccc(-c2nsc3c2NC(=O)CC3c2ccsc2)cc1 (stereo not given) | 41.9% | 45% | 53.2% | 41.9% | 27.6% | 0.156% (active) | -7.06% (active) | 17.5% | 19.2%
12 | Oc1c(C(Nc2ccccn2)c2cccc(Oc3ccccc3)c2)ccc2cccnc12 (stereo not given) | -89.4% (active) | -90.4% (active) | -90.9% (active) | -88.8% (active) | -90.3% (active) | -61% (active) | -59% (active) | -70.1% (active) | -49.7% (active)
13 | C[n+]1c2ccccc2nc2ccc(NCCO)cc21 | 85.6% | 45.8% | 127% | 83.7% | 93.4% | 75.1% | 64.5% | 63.8% | 60.3%
14 | Cc1ccc(C)c(-c2csc(Nc3ccc(C)c(C)c3)n2)c1 | 66.3% | 40.3% | 51.6% | 58.9% | 78.2% | 65.7% | 6.99% (active) | 24.9% | -6.45% (active)
15 | COc1ccc(C(=O)Nc2ccc3nc(N4CCCCC4)cc(C)c3c2)cc1OC | 88.8% | 98.7% | 104% | 94.9% | 88.4% | 35.5% | 54.8% | 49% | 33.1%
16 | O=[N+]([O-])c1cc2c(ccc3occc32)o1 | 32.4% | 23.4% | 35.7% | 4.13% (active) | -19.7% (active) | -5.92% (active) | 9.79% (active) | 17.1% | 10.9%
17 | CCOC(=O)c1cc2c(n1Cc1ccccc1)-c1oncc1CCC2 | 82.2% | 62.5% | 114% | 83.8% | 74% | 74.7% | 66.4% | 72% | 14.1%
18 | CCOC(=O)c1cnc2c(C)cccc2c1Nc1ccc(C(C)=O)cc1 | 29.9% | 13.3% | 10.7% | 17.7% | 12% | 46.5% | 1.73% (active) | -4.17% (active) | -28.5% (active)
19 | Cc1ccc2cc3c(N)c4c(C)ccc(C)c4nc3nc2c1 | 63.9% | 10.4% | 66.6% | 60.8% | 7.98% (active) | 41.9% | 39.6% | 44.8% | -9.96% (active)
20 | CCCCNc1nc(NC(C)(C)C)nc(NC(C)(C)C)n1 | 56.1% | 37.4% | 55.9% | 62.9% | 51.3% | 45.4% | 42.4% | 39.1% | 33.6%
21 | CCOC(=O)C1(Cc2ccccc2)CCN(Cc2cccc(OC)c2O)CC1 | 10.7% | -11.8% (active) | 36.7% | 10.8% | -11.3% (active) | 21.2% | 9.78% (active) | 9.72% (active) | 7.58% (active)
22 | Cc1ccc(S(=O)c2ccc([N+](=O)[O-])c3nonc23)cc1 (stereo not given) | 126% | 97.9% | 72.3% | 72.4% | 90.5% | 84.3% | 1.61% (active) | -3.44% (active) | -8.16% (active)
23 | CCOC(=O)c1cc2c(n1Cc1cc(OC)c(OC)c(OC)c1)-c1oncc1CCC2 | 32.1% | 38.3% | 85.2% | 33.8% | 43.7% | -22.9% (active) | 5.78% (active) | 7.85% (active) | 2.12% (active)
24 | O=C(N/N=C/c1ccccc1O)C(=O)Nc1ccc(F)cc1 | 44.5% | 19.3% | 53.8% | 30.4% | 22.7% | 92.4% | 23% | 21.3% | 23.3%
25 | COc1ccc(-c2cc(=O)c3c(OC)c4ccoc4c(/C=C/C=O)c3o2)cc1 | 13% | 44.1% | 68.7% | 75.4% | 95.1% | 78.8% | 0.782% (active) | -8.67% (active) | -8.77% (active)
26 | OC(CNC1CCCCC1)Cn1c2ccc(I)cc2c2cc(I)ccc21 (stereo not given) | 70.1% | 47.7% | 94.6% | 75.4% | 63.9% | 87.8% | 78.1% | 68.2% | 68.1%
27 | COc1ccc(Cn2c(Br)c3c(c2Br)-c2nc(NC(=O)c4ccc(OC)cc4)sc2CC3)cc1 | 85.1% | 44.9% | 89.4% | 51.8% | 76.2% | 65.9% | 85.3% | 94.7% | 67.4%
28 | COc1c2ccoc2c(/C=C/C=O)c2oc(-c3ccccc3)cc(=O)c12 | 38.7% | 60.1% | 93.8% | 91.5% | 93.1% | 72.4% | 0.373% (active) | 10.4% | 5.33% (active)
29 | CC(C)(C)c1ccc(C2CC(=O)C3=C(C2)Nc2ccccc2N(C(=O)c2ccccc2Cl)C3c2ccc(F)cc2)cc1 (stereo not given) | 3.86% (active) | 23.7% | 58.9% | 19.9% | 2.95% (active) | 35.5% | 15.7% | 6.7% (active) | 9.77% (active)
30 | C=C(C)CCC(C)N1CCC(N2CCC(C(=O)NCCc3ccccc3)CC2)CC1 (stereo not given) | 57.5% | 78.2% | 114% | 72.1% | 89.1% | 72% | 45.5% | 42.9% | 4.33% (active)
